One assay relates to Klebsiella pneumoniae. The conditions noted are these: Concentration 32 ug.mL-1;; ASSAY_TEST Inhibition of Bacterial Growth; detection method Absorption (OD600); MEDIA CAMHB; plate type 384well; NBS; CORNING #3640; time 18 hr.
For the next assay, the system named is Candida albicans. The conditions noted are these: Concentration 32 ug.mL-1; ASSAY_TEST Inhibition of Fungal Growth; detection method Absorption (OD530).
Another assay concerns Cryptococcus neoformans. The conditions noted are these: Concentration 32 ug.mL-1; ASSAY_TEST Inhibition of Fungal Growth; detection method Resazurin; Absorption (OD600-OD570); plate type 384well; NBS; CORNING #3640. A general note: The colour change of resazurin is a common sign of viable cells or microbes.

Potency and affinity values are given separately.

`COc1ccc(NC(=O)Cn2nc3c(Sc4ccccc4)nccn3c2=O)cc1`: the Inhibition (in general, the change of the read-out against control, counted positive when it falls) with Klebsiella pneumoniae is 7.48%; in the assay on Candida albicans, 1.47%; in the assay on Cryptococcus neoformans, -16%.

Consider `CCOc1ccc(-n2ccn3c(SCC(=O)Nc4cc(F)ccc4F)nnc3c2=O)cc1`, for which the Inhibition in the assay on Klebsiella pneumoniae was 6.4%; with Candida albicans, 2.5%; in the assay with Cryptococcus neoformans, -1.21%.

`Cc1nnc2c(=O)n(CC(=O)NC3CCCC3)c3ccccc3n12`: the results for the Inhibition in the assay on Klebsiella pneumoniae, with Candida albicans and with Cryptococcus neoformans were 6.01%, 0.18% and -17.78%, respectively.

For the molecule `O=C(Cn1nc2c3c4c(sc3ncn2c1=O)CCCC4)NCCc1ccc(Cl)cc1`, the values for the Inhibition in the assay on Klebsiella pneumoniae, in the assay on Candida albicans and in the assay with Cryptococcus neoformans were 9.47%, 7.92% and -14.7%, respectively.

With `COc1cccc(NC(=O)Cn2nc3ccc(-c4ccc(C)c(C)c4)nn3c2=O)c1`, the results for the Inhibition in the assay with Klebsiella pneumoniae, in the assay with Candida albicans and with Cryptococcus neoformans were -6.86%, 8.09% and -10.05%, respectively.

Turning to `O=C(CSc1nnc2c(=O)n(-c3ccc(Br)cc3)ccn12)c1c[nH]c2ccccc12`, the Inhibition in the assay with Klebsiella pneumoniae is given as 21.01%; with Candida albicans, 3.35%; in the assay with Cryptococcus neoformans, -16.54%.

Consider `COC(=O)c1cccc(NC(=O)Cn2nc3c(N4CCC(C)CC4)nccn3c2=O)c1`, for which the Inhibition with Klebsiella pneumoniae is given as 5.33%; in the assay on Candida albicans, 2.15%; in the assay on Cryptococcus neoformans, -12.99%.

As to `COc1ccc(C(C)NC(=O)CCc2nnc3ccc(-c4ccc(C)cc4)nn23)cc1OC` (stereo not given), the Inhibition with Klebsiella pneumoniae was 15.87%; with Candida albicans, 8.51%; with Cryptococcus neoformans, -54.1%.

Consider `CCc1nnc2c(=O)n(CC(=O)Nc3ccc(Br)cc3F)c3ccccc3n12`, for which the Inhibition in the assay on Klebsiella pneumoniae was 8.6%; in the assay with Candida albicans, 6.85%; in the assay with Cryptococcus neoformans it was -13.86%.

Consider `Cc1ccc(-c2cc3c4nn(CC(=O)Nc5c(C)cccc5C)c(=O)n4ccn3n2)cc1`, for which the Inhibition with Klebsiella pneumoniae is recorded as 9.73%; with Candida albicans it was -0.52%; in the assay on Cryptococcus neoformans it was -14.67%.

As to `O=c1n(Cc2nc(-c3ccc(OC(F)(F)F)cc3)no2)nc2ccc(-c3ccccc3)nn12`, the Inhibition with Klebsiella pneumoniae is recorded as 8.49%; in the assay with Candida albicans, 3.85%; in the assay on Cryptococcus neoformans, -17.12%.

Regarding `CCc1ccc(N(Cc2ccccc2)S(=O)(=O)c2cccn3cnnc23)cc1`, the results for the Inhibition in the assay on Klebsiella pneumoniae, in the assay on Candida albicans and in the assay on Cryptococcus neoformans were 1.9%, 2.34% and -3.81%, respectively.

`N#Cc1ccc(NC(=O)Cn2nc3c(SC4CCCCC4)nccn3c2=O)cc1`: the Inhibition in the assay on Klebsiella pneumoniae is on record as 10.51%; in the assay on Candida albicans, 3.23%; in the assay on Cryptococcus neoformans it was -20.35%.

`CCCN(C)c1nccn2c(=O)n(CC(=O)Nc3cccc(Br)c3)nc12`: the Inhibition is 8.58% in the assay on Klebsiella pneumoniae, 1.99% in the assay with Candida albicans and -9.25% with Cryptococcus neoformans.

Consider `O=C(CCc1nnc2c3cc(-c4ccc(Cl)cc4)nn3ccn12)N1CCN(c2ccccn2)CC1`, for which the values for the Inhibition in the assay with Klebsiella pneumoniae, in the assay on Candida albicans and in the assay with Cryptococcus neoformans were 12.64%, -0.78% and -16.65%, respectively.

Take `O=c1c2sccc2n2c(=O)n(Cc3ccc(Br)cc3)nc2n1CCc1ccccc1`: the results for the Inhibition with Klebsiella pneumoniae, with Candida albicans and with Cryptococcus neoformans were -2.03%, 27.87% and -16.22%, respectively.

For `COc1cccc(-n2ccn3c(SCC(=O)Nc4cc(F)ccc4F)nnc3c2=O)c1`, the Inhibition in the assay on Klebsiella pneumoniae is 6.91%; in the assay on Candida albicans, 7.1%; in the assay on Cryptococcus neoformans, -8.94%.

For the molecule `Cc1nnc2ccc(S(=O)(=O)N(Cc3cccc(F)c3)c3ccc(F)cc3)cn12`, the values for the Inhibition with Klebsiella pneumoniae, in the assay on Candida albicans and with Cryptococcus neoformans were 4.75%, 1.87% and -9.68%, respectively.

Turning to `Cc1ccc(C)c(NC(=O)Cn2nc3n(C)c(=O)c4c(c(-c5ccccc5)cn4C)n3c2=O)c1`, the Inhibition is given as -7.88% with Klebsiella pneumoniae, 1.95% in the assay on Candida albicans and -9.34% in the assay with Cryptococcus neoformans.

Turning to `Cc1cccc(CN(c2cccc(F)c2)S(=O)(=O)c2ccc3nncn3c2)c1`, the results for the Inhibition with Klebsiella pneumoniae, in the assay with Candida albicans and in the assay with Cryptococcus neoformans were 14.36%, 3.33% and -4.78%, respectively.

With `Cc1ccc(Cl)cc1NC(=O)CSc1nnc2c(=O)n(-c3ccccc3)ccn12`, the Inhibition in the assay on Klebsiella pneumoniae is given as 9.22%; in the assay on Candida albicans it was 2.4%; with Cryptococcus neoformans, -17.19%.

Consider `CCc1ccccc1NC(=O)CSc1nnc2ccc(C(=O)Nc3cccc(F)c3)cn12`, for which the Inhibition is given as 6.52% in the assay on Klebsiella pneumoniae, 8.2% with Candida albicans and -4.61% in the assay with Cryptococcus neoformans.

For `COc1cccc(CN(c2ccc(F)cc2)S(=O)(=O)c2cccn3cnnc23)c1`, the Inhibition is on record as -0.69% in the assay with Klebsiella pneumoniae, -0.06% with Candida albicans and -1.54% with Cryptococcus neoformans.

Turning to `Cc1cccc(NC(=O)Cn2nc3c(SCc4ccccc4)nccn3c2=O)c1C`, the results for the Inhibition in the assay with Klebsiella pneumoniae, in the assay with Candida albicans and in the assay with Cryptococcus neoformans were 5.49%, 0.78% and -13.96%, respectively.

In the case of `O=S(=O)(c1ccc2nncn2c1)N(Cc1cccc(F)c1)c1cc(F)cc(F)c1`, the Inhibition in the assay on Klebsiella pneumoniae is recorded as 12.28%; in the assay on Candida albicans, 4.13%; in the assay with Cryptococcus neoformans it was -6.89%.

On to `Cc1cccc(CN(c2ccccc2)S(=O)(=O)c2cccn3c(C)nnc23)c1`, for which the Inhibition in the assay with Klebsiella pneumoniae was 4.77%; in the assay with Candida albicans, -0.3%; with Cryptococcus neoformans, -6.4%.

Turning to `O=C(Cn1nc2c3c4c(sc3ncn2c1=O)CCCC4)N1CCc2ccccc2C1`, the Inhibition is listed as 9.79% in the assay on Klebsiella pneumoniae, 4.18% in the assay on Candida albicans and -11.61% with Cryptococcus neoformans.

`O=C(CSc1nc2ccccc2n2cnnc12)Nc1cccc(Br)c1`: the Inhibition with Klebsiella pneumoniae is 2.26%; with Candida albicans, -0.56%; with Cryptococcus neoformans, -6.2%.

For the molecule `CCc1nnc2c(=O)n(CC(=O)Nc3ccc4c(c3)OCCO4)c3ccccc3n12`, the Inhibition in the assay on Klebsiella pneumoniae was 1.64%; in the assay on Candida albicans, 13.49%; in the assay with Cryptococcus neoformans it was -11.52%.

For `Cc1ccc(Oc2nccn3c(=O)n(CC(=O)Nc4cccc(Cl)c4)nc23)cc1`, the values for the Inhibition with Klebsiella pneumoniae, with Candida albicans and in the assay on Cryptococcus neoformans were 2.02%, 5.47% and -14.56%, respectively.

(Values after ChEMBL document CHEMBL4513146, “CO-ADD screening of Karazin Kharkiv National University (Ukraine) compounds”.)
